The values that follow come from PubChem BioAssay (EPA / NIEHS).

Read-out in assay [1]: Interleukin-1 alpha (IL1a), IL1A (gene 3552)
Nature of the assay: BSK_LPS_IL1a: BioMAP Diversity Plus: LPS Assay for Interleukin-1 alpha (IL1a) Biomarker Activity (AID 2283080). To be noted: primary human HUVEC with PBMC; actives raise or lower the signal. Summed up:
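ELISA read-out of IL-1 alpha from a human primary vascular co-culture (endothelium plus PBMC) under LPS, sampled 24 hours post-dosing. Activity was fitted in both directions relative to DMSO controls.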

Read-out in assay [2]: Monocyte Chemoattractant Protein-1 (MCP1), CCL2 (gene 6347)
Nature of the assay: BSK_LPS_MCP1: BioMAP Diversity Plus: LPS Assay for Monocyte Chemoattractant Protein-1 (MCP1) Biomarker Activity (AID 2283081).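 As to AC50: secreted MCP-1 protein quantified by ELISA in culture supernatant.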 The settings on record: primary human HUVEC with PBMC; actives raise or lower the signal. Summed up:
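Human endothelial–PBMC co-cultures were dosed with chemical, then LPS-driven MCP-1 levels were quantified by ELISA at 24 h. Activity in either direction was fitted versus DMSO negative control.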

Assay [3] can be described thus: BSK_LPS_PGE2: BioMAP Diversity Plus: LPS Assay for Prostaglandin E2 (PGE2) Biomarker Activity (AID 2283082).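 As to AC50: secreted prostaglandin E2 measured by ELISA in LPS-stimulated co-culture.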 To be noted: primary human HUVEC with PBMC; actives raise or lower the signal. An outline of the steps:
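LPS-activated HUVEC/PBMC co-culture; cmpd dosed, 24 h; PGE2 by ELISA; bidirectional fit vs DMSO; SRB (0.1%, TCA-fixed, 560 nm) in parallel plates for overt cytotox.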

Read-out in assay [4]: Macrophage colony-stimulating factor (MCSF), CSF1 (gene 1435)
Nature of the assay: BSK_LPS_MCSF: BioMAP Diversity Plus: LPS Assay for Macrophage colony-stimulating factor (MCSF) Biomarker Activity (AID 2283083). To be noted: primary human HUVEC with PBMC; actives raise or lower the signal. Summed up: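 ELISA readout of M-CSF after 24 h compound exposure in a human endothelial/PBMC co-culture. Activity, in either direction, is fitted relative to DMSO vehicle.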

Read-out in assay [5]: Tissue Factor, F3 (gene 2152)
Nature of the assay: BSK_LPS_TissueFactor: BioMAP Diversity Plus: LPS Assay for Tissue Factor Biomarker Activity (AID 2283084). The settings on record: primary human HUVEC with PBMC; actives raise or lower the signal. Summed up:
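ELISA signal for cell-surface Tissue Factor (CD142) was read 24 h after compound dosing of an LPS-stimulated human endothelial–PBMC primary co-culture. Gain or loss of signal was scored relative to DMSO.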

Read-out in assay [6]: Tumor necrosis factor (Homo sapiens) (UniProt P01375)
Kind of assay: BSK_LPS_TNFa: BioMAP Diversity Plus: LPS Assay for Tumour Necrosis Factor alpha (TNFa) Biomarker Activity (AID 2283085). To be noted: primary human HUVEC with PBMC; actives raise or lower the signal. An outline of the steps:
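Read-out is ELISA of TNFa in primary human endothelial cell–PBMC co-cultures at 24 h after compound. Activity in either direction was fitted against DMSO.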

Read-out in assay [7]: Vascular cell adhesion molecule 1 (VCAM1), VCAM1 (gene 7412)
Nature of the assay: BSK_LPS_VCAM1: BioMAP Diversity Plus: LPS Assay for Vascular cell adhesion molecule 1 (VCAM1) Biomarker Activity (AID 2283086). The settings on record: primary human HUVEC with PBMC; actives raise or lower the signal. An outline of the steps:
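HUVEC + PBMC co-culture, LPS system; compound 24 h; VCAM-1 by ELISA; bidirectional fit vs DMSO control; parallel SRB (0.1%, TCA-fixed, 560 nm) for cytotoxicity.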

Read-out in assay [8]: CD38, CD38 (gene 952)
Nature of the assay: BSK_SAg_CD38: BioMAP Diversity Plus: SAg Assay for CD38 Biomarker Activity (AID 2283087). To be noted: primary human HUVEC with PBMC; actives raise or lower the signal. An outline of the steps: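 Human HUVEC plus PBMC co-culture stimulated with superantigen; CD38 measured by ELISA 24 h after chemical dosing. Fluorescence read-out, bidirectional fit against DMSO; cytotoxicity tracked in parallel by SRB and Alamar Blue.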

Read-out in assay [9]: CD40, CD40 (gene 958)
Kind of assay: BSK_SAg_CD40: BioMAP Diversity Plus: SAg Assay for CD40 Biomarker Activity (AID 2283088). The settings on record: primary human HUVEC with PBMC; actives raise or lower the signal. An outline of the steps: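 Compounds were dosed onto a human primary endothelial–PBMC co-culture, and after 24 h CD40 was quantified by ELISA using a fluorescence signal. Activity in either direction was fitted relative to DMSO.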

Read-out in assay [10]: CD69, CD69 (gene 969)
Nature of the assay: BSK_SAg_CD69: BioMAP Diversity Plus: SAg Assay for CD69 Biomarker Activity (AID 2283089).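 As to AC50: cell surface CD69 protein quantified by ELISA with fluorescence detection.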 To be noted: primary human HUVEC with PBMC; actives raise or lower the signal. An outline of the steps: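 Primary human vascular co-culture (umbilical vein endothelium with peripheral blood mononuclear cells) exposed to test chemical for 24 h. CD69 levels quantified by fluorescence ELISA; DMSO served as negative control for bidirectional fitting.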

Read-out in assay [11]: Monocyte Chemoattractant Protein-1 (MCP1), CCL2 (gene 6347)
Kind of assay: BSK_SAg_MCP1: BioMAP Diversity Plus: SAg Assay for Monocyte Chemoattractant Protein-1 (MCP1) Biomarker Activity (AID 2283090). To be noted: primary human HUVEC with PBMC; actives raise or lower the signal. An outline of the steps: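 MCP-1 levels in the endothelial–PBMC SAg co-culture were quantified by ELISA at 24 h post-dosing; both increases and decreases versus DMSO scored. Cytotoxicity monitored by SRB total protein in parallel cultures.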

Read-out in assay [12]: E-selectin (Homo sapiens) (UniProt P16581)
Nature of the assay: BSK_SAg_Eselectin: BioMAP Diversity Plus: SAg Assay for Eselectin Biomarker Activity (AID 2283091). The settings on record: primary human HUVEC with PBMC; actives raise or lower the signal. An outline of the steps:
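Co-culture: HUVEC + PBMC. Dose compound; 24 h. ELISA for E-selectin. Bidirectional fit vs DMSO.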

Read-out in assay [13]: Monokine induced gamma interferon (MIG), CXCL9 (gene 4283)
Nature of the assay: BSK_SAg_MIG: BioMAP Diversity Plus: SAg Assay for Monokine induced gamma interferon (MIG) Biomarker Activity (AID 2283092). To be noted: primary human HUVEC with PBMC; actives raise or lower the signal. Summed up:
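Endothelial cells and PBMC were co-cultured, exposed to test chemicals, and sampled 24 h later. MIG was measured by ELISA, and responses were fitted in both directions relative to DMSO.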

Assay [14] is described as follows: BSK_SAg_PBMCCytotoxicity: PBMC Cytotoxicity Assessment in the BioMAP Diversity Plus: SAg Assay (AID 2283093).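 Also: PBMC viability measured as Alamar Blue reduction fluorescence at 546/580 nm; fitted both ways against DMSO so a hit may be loss or gain of signal.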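 As to AC50: PBMC superantigen activated with SEB plus TSST-1 one hour after compound addition.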 The settings on record: primary human HUVEC with PBMC. Summed up:
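HUVEC/PBMC co-culture; PBMC exposed to chemical 1 h before SEB and TSST-1 activation (20 ng/mL each), incubated 90 h, then Alamar Blue 6 h, fluorescence 546/580 nm. Bidirectional fit versus DMSO baseline.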

Read-out in assay [15]: Interleukin-8 (IL8), CXCL8 (gene 3576)
Kind of assay: BSK_SAg_IL8: BioMAP Diversity Plus: SAg Assay for Interleukin-8 (IL8) Biomarker Activity (AID 2283094). To be noted: primary human HUVEC with PBMC; actives raise or lower the signal. An outline of the steps:
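ELISA read-out of IL-8 in a primary human vascular co-culture (umbilical vein endothelium plus PBMC), taken 24 h after compound addition. Values derive from bidirectional fits against DMSO negative controls.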

A short description of assay [16]: BSK_SAg_Proliferation: Cell Proliferation Assessment in the BioMAP Diversity Plus: SAg Assay (AID 2283095).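 Also: relative cell number as total protein by SRB absorbance in sub-confluent culture.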 The settings on record: primary human HUVEC with PBMC. Summed up: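 Cells (endothelium plus PBMC, human primary) were dosed with chemical, cultured 96 h, fixed in 10% TCA and stained with 0.1% SRB. Absorbance at 560 nm gave relative protein, fitted bidirectionally relative to DMSO.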

Assay [17] is described as follows: BSK_SAg_SRB: Viability Assessment in the BioMAP Diversity Plus: SAg Assay (AID 2283096).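 Also: cells read one day after compound addition; hits may be either gain or loss of signal compared with DMSO.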 To be noted: primary human HUVEC with PBMC. Summed up: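 Human umbilical vein endothelial cells co-cultured with PBMC, read 24 h after compound dosing. Total protein measured by sulforhodamine B staining (0.1% SRB after 10% TCA fixation, absorbance 560 nm); bidirectional fit versus DMSO baseline.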

Several values for one entry are separate records, joined by “and”; a condition that tells them apart may be missing. Identical values can stand only once. Where a structure was tested more than once in an assay, its records may differ in their call. Activity calls are given as the source filed them. The calls were made as follows: active = hit-call score of the fitted dose curve at least 0.9, where 1 is the maximum; inactive = score below 0.9.

Chain of E-selectin (Homo sapiens) (P16581 whole entry, looked up): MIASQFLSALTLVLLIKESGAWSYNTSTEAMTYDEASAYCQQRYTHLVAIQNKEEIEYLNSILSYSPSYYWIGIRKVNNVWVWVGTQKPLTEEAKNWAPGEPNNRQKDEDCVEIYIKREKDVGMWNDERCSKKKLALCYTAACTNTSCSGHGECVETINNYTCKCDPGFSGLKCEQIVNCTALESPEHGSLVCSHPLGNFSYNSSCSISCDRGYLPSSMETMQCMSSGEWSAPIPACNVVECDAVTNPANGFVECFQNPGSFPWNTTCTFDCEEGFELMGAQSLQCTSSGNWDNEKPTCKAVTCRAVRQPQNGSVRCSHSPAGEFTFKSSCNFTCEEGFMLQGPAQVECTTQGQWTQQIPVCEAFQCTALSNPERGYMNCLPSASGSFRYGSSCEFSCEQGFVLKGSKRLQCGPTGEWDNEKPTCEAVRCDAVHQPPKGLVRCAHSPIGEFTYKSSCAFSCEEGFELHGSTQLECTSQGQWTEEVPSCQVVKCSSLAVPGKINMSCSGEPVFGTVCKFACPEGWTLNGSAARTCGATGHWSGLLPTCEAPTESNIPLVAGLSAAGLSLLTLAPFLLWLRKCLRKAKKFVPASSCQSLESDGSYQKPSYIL
Chain of Tumor necrosis factor (Homo sapiens) (P01375 whole entry, looked up): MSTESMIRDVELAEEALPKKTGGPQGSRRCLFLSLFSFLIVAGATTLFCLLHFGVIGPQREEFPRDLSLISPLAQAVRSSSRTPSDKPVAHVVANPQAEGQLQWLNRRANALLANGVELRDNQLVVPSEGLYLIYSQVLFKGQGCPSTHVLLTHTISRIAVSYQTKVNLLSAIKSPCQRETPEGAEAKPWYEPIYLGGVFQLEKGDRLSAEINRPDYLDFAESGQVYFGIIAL

Regarding `O=C(O)C(F)(F)C(F)(F)C(F)(F)C(F)(F)C(F)(F)C(F)(F)C(F)(F)C(F)(F)Cl`, the result in [1], in assay [2], in assay [4], in assay [5], in assay [6] and in [7] was inactive. Further, the result in [12], in assay [13], in [14] and in assay [16] was inactive. Further, the concentration at half-maximal activity (AC50) in assay [3] is 21.9 µM (active) and 22 µM (active); in assay [4], 19.4 µM (active); in [7], 30 µM (active); in [8], 50.4 µM (active) and 30 µM (active); in [9] it was 38.2 µM (active) and 45.9 µM (active); in [10] it was 30 µM (active) and 45 µM (active). Further, the AC50 was 45.9 µM (active) and 50.4 µM (active) in assay [11]; 48.8 µM (active) and 50.1 µM (active) in [15]; 54.5 µM (active) in [16]; 48.1 µM (active) and 45.1 µM (active) in assay [17].

Consider `C=CC(=O)OCC(F)(F)C(F)(F)C(F)(F)C(F)(F)COC(=O)C=C`, for which the AC50 is 20.2 µM (active) and 21.2 µM (active) in assay [1]; 17.3 µM (active) and 19.4 µM (active) in [2]; 8.08 µM (active) in [3]; 21.4 µM (active) and 21.3 µM (active) in assay [4]; 36.4 µM (active) and 34.8 µM (active) in [5]; 18.3 µM (active) and 18.1 µM (active) in assay [6]. Also, the AC50 in assay [7] is 16.6 µM (active) and 16.4 µM (active); in [8], 17.6 µM (active) and 20.6 µM (active); in [9] it was 13.1 µM (active) and 15.1 µM (active); in assay [10], 14.5 µM (active) and 17.3 µM (active); in [11] it was 27.9 µM (active) and 25.1 µM (active); in assay [12] it was 15.5 µM (active) and 15.3 µM (active). The AC50 in assay [13] was 20.6 µM (active) and 20.9 µM (active); in assay [14] it was 28.9 µM (active) and 30 µM (active); in assay [15], 16.8 µM (active) and 25 µM (active); in assay [16] it was 8.2 µM (active) and 8.47 µM (active); in assay [17] it was 44.6 µM (active) and 46.9 µM (active). Moreover, the result in [3] was inactive.

Turning to `O[Si](c1ccccc1)(c1ccccc1)c1ccccc1`, the result in assay [1], in assay [5], in assay [6] and in assay [7] was inactive. In addition, the AC50 was 28.9 µM (active) in [2]; 11.6 µM (active) in [3]; 20 µM (active) in [4]; 32.6 µM (active) in [8]; 29.6 µM (active) in assay [9]; 31.7 µM (active) in [10]. Also, the AC50 in assay [11] was 32.5 µM (active); in assay [12], 31 µM (active); in [13] it was 31.1 µM (active); in assay [14] it was 30.5 µM (active); in [15] it was 20 µM (active); in assay [16] it was 32.6 µM (active). Also, in [17], the AC50 was 26.8 µM (active).

Take `O=C(O)C(F)(F)C(F)(F)C(F)(F)C(F)(F)C(F)(F)C(F)(F)C(F)(F)C(F)(F)C(F)(F)C(F)(F)C(F)(F)C(F)(F)F`: the outcome in assay [1], in [2], in assay [3], in assay [5], in assay [6] and in assay [7] was inactive. Moreover, the result in assay [8], in [10], in [11], in [12], in assay [13] and in assay [14] was inactive. The result in [15], in [16] and in [17] was inactive. In addition, the AC50 in [4] is 20.4 µM (active) and 21.6 µM (active); in [9], 21.1 µM (active) and 16.7 µM (active).

For the molecule `FC(F)(F)C(F)(F)C(F)(F)CI`, the result in assay [1], in assay [2], in assay [3], in [4], in assay [5] and in [6] was inactive. Besides, the result in [7], in assay [8], in [9], in [10], in [11] and in [12] was inactive. In addition, the result in assay [13], in [14], in assay [15], in [16] and in assay [17] was inactive.
